Values joined by “and” are separate entries in the source; they are usually repeats but may differ in a detail not shown here. Identical values can stand only once. Out of some 5,500 compounds screened, about 2,000 (36%) were called active. Inconclusive results (about 18%) are left out. Rule as the data show it: active = normalized growth mostly below about 0.91 (no sharp cut-off); inconclusive = no clear call, values can overlap the other calls; inactive = mostly above about 0.92. The list shows a part of the results.
Assay: chemical genetic growth profiling, strain panel (AID 1159580);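 also: tested at 20 µM; growth read once vehicle control cultures reached saturation at 30 °C; 1 = growth at the plate median or of vehicle wells; lower values mean less growth of the strain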
Conditions: S. cerevisiae deletion strains, growth OD

Measured: normalized growth

C=Cc1c2[nH]c(c1C)C=c1[nH]c(c(C)c1C=C)=CC1N=C(C=c3[nH]c(c(C)c3CCC(=O)O)=C2)C(CCC(=O)O)=C1C (configuration not stated)
inactive: locus YAL013W, strain DEP1, stronger effect = lower value 0.975 | locus YAL021C, strain ccr4, stronger effect = lower value 0.954 | locus YAL026C, strain drs2, stronger effect = lower value 1.02 | locus YAL030W, strain snc1, stronger effect = lower value 1.03 | locus YBL061C, strain skt5, stronger effect = lower value 1.02 | locus YBR009C, strain hhf1, stronger effect = lower value 1.02 | locus YBR021W, strain FUR4, stronger effect = lower value 1.01 | locus YBR023C, strain chs3, stronger effect = lower value 1.01 | locus YBR171W, strain sec66, stronger effect = lower value 1.08 | locus YBR229C, strain ROT2, stronger effect = lower value 0.961 | locus YBR231C, strain swc5, stronger effect = lower value 1.02 | locus YBR279W, strain paf1, stronger effect = lower value 1.01 | locus YCL011C, strain gbp2, stronger effect = lower value 1.05 | locus YCL016C, strain dcc1, stronger effect = lower value 1 | locus YCL029C, strain bik1, stronger effect = lower value 0.979 | locus YCL061C, strain MRC1, stronger effect = lower value 1.03 | locus YCL069W, strain vba3, stronger effect = lower value 1.02 | locus YCR088W, strain abp1, stronger effect = lower value 1.04 | locus YDL005C, strain med2, stronger effect = lower value 1.01 | locus YDL035C, strain GPR1, stronger effect = lower value 0.975 | locus YDL040C, strain nat1, stronger effect = lower value 0.993 | locus YDL074C, strain BRE1, stronger effect = lower value 0.988 | locus YDL101C, strain DUN1, stronger effect = lower value 0.981 | locus YDL134C, strain PPH21, stronger effect = lower value 0.988 | locus YDL185W, strain tfp1, stronger effect = lower value 0.983 | locus YDL192W, strain arf1, stronger effect = lower value 0.976 | locus YDR001C, strain nth1, stronger effect = lower value 1.03 | locus YDR069C, strain doa4, stronger effect = lower value 1.06 | locus YDR101C, strain arx1, stronger effect = lower value 0.987 | locus YDR137W, strain rgp1, stronger effect = lower value 1 | locus YDR150W, strain NUM1, stronger effect = lower value 0.973 | locus YDR159W, strain sac3, stronger effect = lower value 1.03 | locus YDR162C, strain NBP2, stronger effect = lower value 0.96 | locus YDR195W, strain ref2 1.03 | locus YDR297W, strain sur2, stronger effect = lower value 1.01 | locus YDR318W, strain mcm21, stronger effect = lower value 0.989 | locus YDR334W, strain swr1, stronger effect = lower value 1.04 | locus YDR335W, strain msn5, stronger effect = lower value 1.01 | locus YDR388W, stronger effect = lower value 0.999 | locus YDR392W, strain spt3, stronger effect = lower value 0.909 | locus YDR502C, strain sam2, stronger effect = lower value 0.952 | locus YEL003W, strain gim4, stronger effect = lower value 1.05 | locus YEL037C, strain rad23, stronger effect = lower value 1.02 | locus YEL061C, strain CIN8 (second series), stronger effect = lower value 1.02 | locus YEL061C, strain CIN8, stronger effect = lower value 0.986 | locus YER015W, strain faa2, stronger effect = lower value 1.04 | locus YER016W, strain bim1, stronger effect = lower value 1.02 | locus YER110C, stronger effect = lower value 0.972 | locus YER111C, strain swi4, stronger effect = lower value 1.03 | locus YER155C, strain BEM2 (second series), stronger effect = lower value 1.07 | locus YER155C, strain BEM2, stronger effect = lower value 1 | locus YER167W, strain BCK2, stronger effect = lower value 0.982 | locus YFR010W, strain ubp6, stronger effect = lower value 1.04 | locus YGL078C, strain dbp3, stronger effect = lower value 1.02 | locus YGL086W, strain mad1, stronger effect = lower value 0.938 | locus YGL167C, strain pmr1, stronger effect = lower value 1.02 | locus YGL173C, strain kem1, stronger effect = lower value 1.02 | locus YGL227W, strain vid30, stronger effect = lower value 1.05 | locus YGL240W, strain doc1, stronger effect = lower value 0.977 | locus YGL248W, strain PDE1, stronger effect = lower value 0.995 | locus YGL253W, strain hxk2, stronger effect = lower value 0.988 | locus YGR078C, strain PAC10, stronger effect = lower value 0.994 | locus YGR135W, strain pre9, stronger effect = lower value 0.961 | locus YGR229C, strain SMI1, stronger effect = lower value 0.923 | locus YGR252W, strain gcn5, stronger effect = lower value 1.05 | locus YHR013C, strain ard1, stronger effect = lower value 0.975 | locus YHR027C, strain rpn1, stronger effect = lower value 1.06 | locus YHR030C, strain SLT2, stronger effect = lower value 1 and 1.03 | locus YHR079C, strain IRE1 (second series), stronger effect = lower value 0.99 | locus YHR079C, strain IRE1, stronger effect = lower value 1.07 | locus YHR094C, strain hxt1, stronger effect = lower value 0.996 | locus YHR129C, strain ARP1, stronger effect = lower value 0.995 | locus YHR142W, strain chs7, stronger effect = lower value 0.975 | locus YHR200W, strain rpn10, stronger effect = lower value 0.97 | locus YIL066C, strain RNR3, stronger effect = lower value 0.982 | locus YIL073C, strain SPO22, stronger effect = lower value 1.01 | locus YIL125W, strain kgd1, stronger effect = lower value 1.02 | locus YIR030C, strain dcg1, stronger effect = lower value 0.986 | locus YJL092W, strain hpr5, stronger effect = lower value 1.02 | locus YJL095W, strain BCK1 (second series), stronger effect = lower value 1.02 | locus YJL095W, strain BCK1, stronger effect = lower value 1.02 and 1.01 | locus YJL115W, strain asf1, stronger effect = lower value 1.02 | locus YJL129C, strain trk1, stronger effect = lower value 1.04 | locus YJL134W, strain LCB3, stronger effect = lower value 0.988 | locus YJL154C, strain vps35, stronger effect = lower value 1.02 | locus YJL164C, strain tpk1, stronger effect = lower value 0.968 | locus YJL166W, strain qcr8, stronger effect = lower value 0.945 | locus YJL168C, strain set2, stronger effect = lower value 0.996 | locus YJL187C, strain SWE1 (second series), stronger effect = lower value 1 | locus YJL187C, strain SWE1, stronger effect = lower value 1 | locus YJR043C, strain POL32, stronger effect = lower value 0.962 | locus YJR066W, strain TOR1, stronger effect = lower value 0.995
